# JNK3 blocker: JNK3 kinase activity inhibitors, primary screen, biochemical, human, purified enzyme; Mitogen-activated protein kinase 10 (Homo sapiens), P53779; 0.61% of 60,000 active; inhibition, % at 8 µM; AID 746, 2007; HTS; in the data active means inhibition above about 17%
# PKA inh: inhibitors of human PKA kinase activity, primary screen, biochemical, ATP-depletion luminescence, Kemptide substrate; 0.1% of 65,000 active; PKA Kemptide phosphorylation, Kinase-Glo ATP luminescence; inhibition, % at 6 µM; cAMP-dependent protein kinase catalytic subunit alpha (Homo sapiens), P17612;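 active means inhibition above the screen-wide mean inhibition plus 3 SD, cut at about 21% in these data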
# DUSP1 inh: MKP-1 phosphatase inhibitors, primary screen, biochemical, in vitro; Dual specificity protein phosphatase 1 (Homo sapiens), P28562; recombinant MKP-1, OMFP hydrolysis fluorescence; inhibition, %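 (compounds tested at a single concentration somewhere between 10 and 100 µM)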; 0.15% of 65,000 active;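 active means inhibition above about 50%, limit read from the data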
# Target sequence (P28562 whole entry, looked up): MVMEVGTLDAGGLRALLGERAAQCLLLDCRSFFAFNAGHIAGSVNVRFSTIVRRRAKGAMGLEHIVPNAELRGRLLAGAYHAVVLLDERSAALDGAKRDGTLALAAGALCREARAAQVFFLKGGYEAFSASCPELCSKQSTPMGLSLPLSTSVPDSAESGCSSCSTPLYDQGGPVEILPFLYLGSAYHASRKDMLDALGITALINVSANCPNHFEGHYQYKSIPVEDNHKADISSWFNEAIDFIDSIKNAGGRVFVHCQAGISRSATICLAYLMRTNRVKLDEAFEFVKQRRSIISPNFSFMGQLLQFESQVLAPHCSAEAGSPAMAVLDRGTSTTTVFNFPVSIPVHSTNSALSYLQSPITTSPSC
# ROCK2 blocker: inhibitors of human ROCK2 kinase, primary screen, biochemical, high-throughput, luminescence | Rho-associated protein kinase 2 (Homo sapiens), O75116 | purified ROCK2, Kinase-Glo ATP depletion luminescence | inhibition, % at 6 µM | 0.35% of 60,000 active | AID 604, 2007;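 active means inhibition above the screen-wide mean inhibition plus 3 SD, cut at about 18% in these data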
# Cdc25B block: inhibitors of Cdc25B phosphatase catalytic domain, primary screen, biochemical, OMFP fluorescence. AID 368, 2006. 0.1% of 65,000 active. inhibition, %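 (compounds tested at 10 µM final in the well)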. recombinant Cdc25B, OMFP fluorescence Ex485/Em525. M-phase inducer phosphatase 2 (Homo sapiens), P30305; in the data active means inhibition above about 50%
# Hsp90 inh: tumor Hsp90 inhibitors, primary screen, cell lysate, fluorescence polarization, NCI-N417 lysate. 0.35% of 64,000 active. Cy3B-geldanamycin FP displacement. inhibition, % at 30 µM. Heat shock protein HSP 90-alpha (Homo sapiens), P07900;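 active means inhibition above 50%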
# Redox H2O2 0p5DTT: redox cycling H2O2 generation, 0.5 mM DTT, dose response, artefact control, biochemical, Cdc25B catalytic domain; shares compounds with Cdc25B block; cell-free redox cycling H2O2 generation; EC50, µM; 50% of 30 active; AID 682, 2007; in the data active means EC50 below about 30 µM
# Redox 1 DTT: redox cycling H2O2 generation, 1 mM DTT, dose response, artefact control, biochemical, 1.0 mM DTT, Cdc25B catalytic domain. EC50, µM. AID 683, 2007. cell-free redox cycling H2O2 generation. 30 tested, under 10 active. shares compounds with Cdc25B block; in the data active means EC50 below about 50 µM
# Redox cycler: redox cycling hydrogen peroxide production, dose response, artefact control, biochemical, probe assessment; AID 672, 2007; EC50, µM; 60 tested, under 10 active; Redox cycling H2O2 generation, DTT, phenol red/HRP; shares compounds with DUSP1 inh; call rule not given here
# A number is an active result; i = inactive; nt = no result shown. In the library only some 1% were active in any assay of this set; here they are far more common.
SMILES,JNK3 blocker,PKA inh,DUSP1 inh,ROCK2 blocker,Cdc25B block,Hsp90 inh,Redox cycler,others
O=C1Nc2ccccc2SC(c2ccccc2)C1O (stereo not drawn),i,i,58,i,i,i,i,
O=C(O)CC1Sc2ccccc2NC1=O (stereo not drawn),i,i,i,i,i,i,nt,
O=C(Nc1ccccc1)c1ccc2nc(-c3ccco3)c(-c3ccco3)nc2c1,i,i,59,i,i,i,i,
[O-]/[N+](=C\c1ccncc1)c1ccccc1,i,i,64,i,64,i,i,Redox H2O2 0p5DTT=i;Redox 1 DTT=i
N#Cc1c(NC(=O)c2ccc(Br)o2)n(-c2ccccc2)c2nc3ccccc3nc12,i,i,i,i,i,i,i,
Cc1ccc(-c2csc(NC(=O)c3ccno3)n2)cc1,nt,i,53,nt,i,i,i,
COc1ccc(-c2cc3nc(C4CCN(C(=O)OC(C)(C)C)CC4)c(C(=O)O)cn3n2)cc1,i,i,65,i,i,i,i,
O=C(CSc1nc2ccccc2nc1SCC(=O)N1CCCCC1)N1CCCCC1,i,i,i,i,i,i,nt,
O=C1C(C2=C(O)c3ccccc3C2=O)=Nc2ccccc21,i,i,91,i,i,57,i,
CCOc1cc(/C=C(/C#N)c2ccc(F)cc2)ccc1OCc1ccc(C(=O)O)o1,i,i,54,i,i,i,i,
Cc1ccc(/C=C/C2=Cc3c(sc(NC(=O)CSc4n[nH]c(N)n4)c3C#N)C(C)(C)C2)o1,i,i,69,i,i,i,i,
COc1ccc2noc3c2c1C(=O)c1ccccc1-3,i,i,79,i,97,i,i,Redox H2O2 0p5DTT=27;Redox 1 DTT=i
Cc1ccc2c(c1)C(N1CCN(C)CC1)=Nc1cccnc1N2,nt,nt,nt,nt,nt,i,nt,
CCCCC#Cc1nc(N)c2ncn([C@@H]3O[C@H](C(=O)NCC)[C@@H](O)[C@H]3O)c2n1,nt,nt,nt,nt,nt,i,nt,
N#Cc1ccc(OCC(=O)N2CCN(S(=O)(=O)c3cccs3)CC2)cc1,i,i,i,i,i,i,nt,
Cc1cccc(/N=C/c2c(O)cc(C)oc2=O)n1,i,i,i,i,i,i,nt,
Cn1c(Cl)cnc1C1CC(=O)c2cc(Cl)ccc2O1 (stereo not drawn),i,i,i,i,i,i,nt,
O=C(NCc1cccs1)C1CCN(S(=O)(=O)c2cccc3cccnc23)CC1,i,i,i,i,i,i,nt,
Cc1ccc(C)n1-c1cccc(C(=O)O)c1,i,i,50,i,i,i,i,
[O-]/[N+](=C\c1ccc(OC(F)F)cc1)c1ccccc1,i,i,65,i,73,i,i,Redox H2O2 0p5DTT=i;Redox 1 DTT=i
CCCCCCCCCCCCCCCC(=O)OC(CC(=O)O)C[N+](C)(C)C (stereo not drawn),nt,nt,nt,nt,nt,i,nt,
[O-]/[N+](=C/c1ccc(F)cc1)c1ccccc1,i,i,82,i,i,i,i,
CCCCOc1ccc(C(=O)Nc2ccncc2)cc1,i,i,i,i,i,i,nt,
Cc1cccc(N2CCN(C(=O)Cc3c(C(=O)O)[nH]c4ccc(Cl)cc34)CC2)c1C,i,i,53,i,i,i,i,
Cc1c(N=c2c(=O)c3ccccc3c2=O)c(=O)n(-c2ccccc2)n1C,i,i,88,i,98,80,i,Redox H2O2 0p5DTT=13;Redox 1 DTT=41
SMILES,JNK3 blocker,PKA inh,DUSP1 inh,ROCK2 blocker,Cdc25B block,Hsp90 inh,Redox cycler,others
CNC(=O)[C@H]1O[C@@H](n2cnc3c(N)ncnc32)C(O)[C@H]1O (stereo partly drawn),nt,nt,nt,nt,nt,i,nt,
NCCNS(=O)(=O)c1cccc2cnccc12,nt,nt,nt,nt,nt,i,nt,
CN(C)c1ccc(NC(=O)Cn2cc3c(n2)CCCC3)cc1,i,i,i,i,i,i,nt,
O=C1c2ccccc2-c2onc3ccc(NCCCn4ccnc4)c1c23,38,i,i,i,i,140,i,
CC(C)c1nnc(NC(=O)CSc2nc3ccccc3s2)s1,i,i,i,i,i,i,nt,
O=C(O)CCC(C(=O)O)N1C(=O)c2ccccc2C1=O (stereo not drawn),nt,nt,nt,nt,nt,i,nt,
O=C(c1cccs1)N(Cc1ccco1)C1CCS(=O)(=O)C1 (stereo not drawn),i,i,i,i,i,i,nt,

# From PubChem BioAssay
